From PubChem BioAssay
Pf Dd2 inh: Plasmodium falciparum Dd2 growth inhibition | P. falciparum Dd2 growth, SYBR Green, 72 h | Potency, µM (doses to about 28.9 µM), for the others: at the highest dose activity, negative = inhibition, most hits filed as inhibitors | 120,000 compounds, 4.3% hits | AID 1347417; active means well fitted inhibition curve with a large enough effect;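 further: plate controls were DMSO vehicle for no effect and reference drug for full effect; nearly all actives have a fitted effect of over 65% in size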
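Infected erythrocytes (Dd2, 0.3% parasitemia, 2.5% hematocrit final) are added to compound in RPMI-1640/Albumax II medium, grown 72 h at 37C in low oxygen, then lysed with saponin/Triton-X containing SYBR Green and read by fluorescence.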
Active calls of the source: *; i = inactive; [ ] = another dose, or the depositor's remark. Shown is part of a subset that was picked to be rich in hits. Potency means the concentration at half of the fitted maximal effect.

SMILES | Pf Dd2 inh
COCCCNc1oc(-c2ccc(COc3ccccc3C)o2)nc1C#N | -27%
CCc1cccc(NC(=O)c2c(C)oc3ncnc(N4CCCCC4)c23)c1 | -10%
Cc1ccc(-c2cc3c(=O)n(CCNC(=O)c4ccc(N(C)C)cc4)ccn3n2)c(C)c1 | 10µM*
Cc1ccc(C2=NC3(CCN(C(=O)c4ccc(C)c(F)c4)CC3)ON2)cc1 | -48%
CCc1ncc(CN2CCCC(C(=O)Nc3ccccc3-c3ccc(OC)cc3)C2)cn1 (centres undefined) | i
Cc1oc(-c2cccc(C(F)(F)F)c2)nc1CN1CCCC(CO)C1 (centres undefined) | 11µM*
CCc1ccc(-n2c(SCc3nc(-c4cc(OC)ccc4OC)no3)nnc2-c2ccccc2)cc1 | 11µM*
Cc1c(-c2ccc(Br)cc2)c(=O)oc2ccc(OC(=O)N3CCOCC3)cc12 | i
Cc1noc(C)c1-c1cnc(Nc2ccc(Cl)cn2)c2c1CCO2 | -16%[44.1 µM]
O=C(OCc1ccccc1)N1CCOCC12CCN(Cc1ccc3[nH]ccc3c1)CC2 | 7.1µM*
COc1cccc(N2CCN(C(=O)C3CCCN(Cc4cccnc4)CCC(=O)NCC3)CC2)c1 (centres undefined) | 4µM*
COCCCNC(=O)c1[nH]c2cc(OC)ccc2c1Sc1ccc(C)cc1 | 25%
CCCN1CCN(CCCNC(=O)Cn2c(-c3cccs3)cc3cc(Cl)ccc32)CC1 | 8.9µM*
Cc1cccc(NC(=O)N2CCC3(CC2)CC(N(C(=O)c2ccccc2)C2CC2)CCO3)c1 (centres undefined) | -1%
CN(CC1CCOC1)S(=O)(=O)c1ccc(Br)cc1 (centres undefined) | 18%[5.79 µM]
Cc1cccc(N(C)c2nc3ccc(C)cc3n3cnnc23)c1 | 11%
CCn1cc2nc(SCc3ccccc3)n(Cc3ccc(C)cc3)c(=O)c2n1 | 1%
Cc1ccc(-n2nc3c(N4CCC(C(=O)NC(C)c5ccccc5)CC4)nnc(C)c3c2C)cc1 (centres undefined) | 10µM*
O=C1CC(c2ccccc2)N(Cc2ccncc2)CCCNCCN1 (centres undefined) | -14%
Cc1nc(C(=O)N2CC[C@H](NC(=O)c3cnccn3)C[C@H]2C(=O)N[C@H](C)C(N)=O)cs1 | -24%
COc1ccccc1CN1C(=O)O[C@@H]2CN(C(=O)NC3CCCCC3)C[C@@H]21 | -2%
COc1cccc(C(=O)Nc2ccc(NC(=O)c3ccc(C(C)(C)C)cc3)cc2)c1 | i
COc1ccccc1C(=O)N1CCn2c(nnc2C2CCNCC2)C1 | 13%
Cc1c(CC(=O)NC2CCOCC2)c2c(n1CCc1ccccc1)CCCC2=O | 10µM*
COCCN1C[C@H]2CN(C(=O)c3ccccc3OC)CCN2C1=O | 18%[44.1 µM]
SMILES | Pf Dd2 inh
CCN(CC)c1cc(CCC(=O)NCCc2ccccn2)ccn1 | -13%
N#Cc1ccc(CN2CCC3(CC2)CC(=O)c2ccc(Cl)cc2O3)cc1 | 11µM*
Cc1nc(C2CC2)ncc1C(=O)N1CCN(C)C2(CCNC(=O)CC2)C1 (centres undefined) | 9%
O=C(c1ccc2ccccc2n1)N1CCOC(C(F)(F)F)C1 (centres undefined) | -20%
O=C(C1CCOCC1)N1CCC(Oc2nccnc2N2CCOCC2)C1 (centres undefined) | 55%
O=C(NCCc1ccc(Cl)cc1)c1nc(-c2ccccc2)c2ccccn12 | -7%
Cc1ccc([C@H]2CN(C(=O)CN3CCOC3=O)C[C@@H]2N)o1 | -11%
CN1CCCCCC(O)c2cc(C(=O)N3CCN(c4ccccc4F)CC3)ccc21 (centres undefined) | i
CCO[C@H]1CN(C(=O)c2cnc(Nc3ccccc3)nc2)C[C@@H]1O | -6%
Cc1ccccc1CN1CCc2nc(C(=O)N3CCOCC3)oc2CC1 | i
CCc1nc2c(c(-c3ccc(OC)cc3)n1)CN(C(=O)c1ccc(C)cc1)CC2 | -23%
COc1ccc(NC(=O)c2sc3nc4c(cc3c2N)CN(Cc2ccccc2)CC4)cc1 | i
O=C(NCc1ccccc1C(F)(F)F)C1CCN(C(=O)C2CCC2)CC1 | 2%
CC(C)C(NS(=O)(=O)c1cccc2cccnc12)C(=O)Nc1ccc(OC(F)(F)F)cc1 (centres undefined) | 10µM*
Cn1c(=O)c2ccnn2c2ccc(C(=O)NC3CCCC3)cc21 | 8%
COc1ccc(-c2ccc3nnc(CNC(=O)c4ccc(C)cc4C)n3n2)cc1 | i
Cc1nn(-c2ccccc2)c(C)c1[C@@H]1C=C[C@@H](NC(=O)CC(C)(C)CC(=O)O)C1 | -4%[44.1 µM]
CC(Oc1ccccc1)C(=O)N1CCC(n2cc(-c3nc(-c4ccccc4)no3)nn2)C1 (centres undefined) | 63%
O=C1COc2ccc(N3CCOCC3)nc2CN1Cc1ccccc1F | i
Cc1nn(C)c2nc(-c3ccccn3)nc(NCc3ccc4c(c3)OCO4)c12 | 8.9µM*
Cn1c(C(=O)NCCN2CCOCC2)nc2nc(-c3ccccc3)c(Cl)cc21 | i
COCCNc1nc2c(S(=O)(=O)c3ccc(C)c(C)c3)nnn2c2ccc(Cl)cc12 | 12%
O=C(NCC(F)(F)F)c1nc2sccn2c1Br | 13%[44.1 µM]
O=S(=O)(NC[C@H]1OC[C@@H](NCc2ncc[nH]2)[C@@H]1O)c1ccccc1 | 8%[44.1 µM]
CCOC(=O)c1c(S(=O)(=O)N2CCCC(C(=O)Nc3ncccc3C)C2)c(C)n(C)c1C (centres undefined) | i
SMILES | Pf Dd2 inh
CCc1ccc2oc(-c3cc(NC(=O)c4cccs4)ccc3Cl)nc2c1 | -16%
Cn1cc([C@@H](NC(=O)c2ccc3c(c2)OCC(=O)N3)C2CC(O)C2)cn1 (some centres undefined) | 0%
Cn1nc(C2CCNCC2)n(C2CCCC2)c1=O | 12%
Fc1ccc(Nc2nc(-c3ccc(F)cc3)c3c(n2)-c2ccccc2OC3)cc1 | 3%
Cc1ccc(Cl)cc1NC(=O)N(C)CC1CCOCC1 | -3%
CCc1ccc(C(=O)NC2CCN(c3cc(-c4ccccc4)[nH]n3)CC2)cc1 | i
O=C1NC2(CCN(C(=O)c3cccnc3)C2)OCc2ccccc21 (centres undefined) | i
COC(=O)[C@@H]1Cc2ncn(C)c2CN1C(=O)C(C)(C)C | 10%[44.1 µM]
Cc1nc([C@@H]2CN(C(=O)Cc3cccnc3)C[C@H]2C(N)=O)n[nH]1 | 5%
Cc1noc(-c2ccccc2Cl)c1C(=O)NC(C)c1ccccc1 (centres undefined) | 2%
CC(C)CC(=O)N1CCc2ccc(S(=O)(=O)N(C)Cc3nccs3)cc2C1 | -12%
COc1ccccc1NC(=O)N1CCC(N(C(=O)C2CC2)C2CCOCC2)CC1 | 4.5µM*
Cc1c(C)n(Cc2ccccc2)c2ccc(C(=O)N3CCN(c4ccc(F)cc4)CC3)cc12 | 16%
Cc1cc(C)cc(NS(=O)(=O)c2ccc3[nH]cc(C(=O)NCCc4ccccc4)c(=O)c3c2)c1 | 37%
COc1ccc(CN2CCN(C3CCN(c4ccccc4)CC3)CC2CCO)cc1C (centres undefined) | 11µM*
Cc1ccccc1NC(=O)N1CCC(CCNC(=O)c2ccco2)CC1 | 3%
Cc1ccc(C(=O)N2CCC(N3C(=O)C4(CCCC4)C3c3ccccc3)CC2)s1 (centres undefined) | -38%
COc1ccc(CNS(=O)(=O)c2cc3c(cc2Cl)NC(=O)CO3)cc1 | 38%[0.594 µM]
COCCn1ncc(N2CCC(NC(=O)c3ccc(C(C)C)cc3)CC2)cc1=O | -6%
CN(C)c1ccc(-c2noc([C@@H]3CCCN3Cc3ccc(CO)o3)n2)cn1 | 7.9µM*
